The values that follow come from ChEMBL document CHEMBL4513216, “Probing the Open Global Health Chemical Diversity Library for Multistage-Active Starting Points for Next-Generation Antimalarials” (ACS Infect Dis, 2020).

The structures appear in SMILES notation. The whole screen tested about 69,000 compounds, of which about 8,600 (12%) showed an effect of 50% or more. This excerpt belongs to a sample that is enriched for strong results.

The subject of this experiment is Plasmodium berghei. In words: Screen against P. berghei liver stage (PbLuc), transformed with Luciferase, at 10uM. The class given is functional, HepG2. The following applies: tested at 10 uM.
`CCOc1cccc2c1OCC(C(=O)NS(=O)(=O)c1c(C)noc1C)=C2`: the INHIBITION was -6.44%.
With `Cc1nn(CC(C)C)c(N(C)C)c1CNCCS(C)(=O)=O`, the INHIBITION is given as 26.4%.
The result for `Cn1cc(C[C@H]2[C@H](N3CCOCC3)CCN2C2CCOCC2)cn1` reads 0.804%; that for `Oc1ccccc1-c1n[nH]c(C2CCCO2)n1` (stereo not drawn), -3.11%; that for `Cc1cc(N2CCC(C(=O)NC3CC3)CC2)nc(-c2ccncc2)n1`, -0.219%.
Consider `Cc1n[nH]c(CN2CCN(Cc3ccccc3)[C@@H]3CS(=O)(=O)C[C@@H]32)n1`, for which the INHIBITION is 18.9%.
For `CCc1cnc(N2C[C@H]3CN(Cc4csc(C)n4)C(=O)[C@H]3C2)nc1`, the INHIBITION stood at 18.5%.
The result for `CN1CCN(c2ccc(Br)cc2NC(=O)c2ccco2)CC1` reads 46.3%.
On to `O=C(CN1C(=O)CCC1=O)NCc1cc(C2CC2)n(C2CCCC2)n1`, for which the INHIBITION is 13.9%.
The value for `Cn1cc(C(=O)Nc2cc(F)ccc2OCC2CCCO2)ccc1=O` (stereo not drawn) was 13.6%; that for `O=C1OCCN1CC(=O)N1C[C@@H]2CC[C@H]1CN(C(=O)c1ccccc1)C2` was -12.6%; that for `CC(=O)NCC(=O)N1CCC(C2CCN(Cc3ccc(Cl)cc3)C2)CC1` (stereo not drawn) was 26.9%.
The result for `CC(C)(C)c1cn(C2CCN(C3CCSC3)CC2)nn1` (stereo not drawn) reads 70.9%; that for `Cc1c(C2=NS(=O)(=O)N(C)C(C(=O)Nc3ccc(Br)cc3)=C2)cnn1C`, 49.9%.
Consider `Cc1ccc(C(=O)N2CC[C@H]3[C@H]2CCN3CC2CCOCC2)cc1F`, for which the INHIBITION is given as 67.2%.
The result for `Cc1cc(C)n(CC2CCCN2C(=O)CCc2nccs2)n1` (stereo not drawn) reads 31.1%.
The result for `O=C(CCc1ccccc1F)N1CCCC(OCc2cccnc2)C1` (stereo not drawn) reads 48.8%.
The result for `COCCC(=O)NCc1cccnc1-n1cnc2ccccc21` reads 33.9%; that for `CC(=O)N(C)C1CCC2(CC1)CNC(=O)c1cc(C)ccc1O2` (stereo not drawn), -20.2%.
For the compound `CSc1cccc(NC(=O)Nc2c(O)oc3ccccc3c2=O)c1`, the INHIBITION was 1.86%.
With `CN1CCC(C)(CN(C)C(=O)c2ccc(CCC(C)(C)O)cc2)C1` (stereo not drawn), the INHIBITION is 1.71%.
For the compound `CCn1cc(S(=O)(=O)NCc2ccnc(-n3ccnc3)c2)cn1`, the INHIBITION came to -0.85%.
For the compound `Cc1cc(NCc2noc(C(C)C)n2)nc(-c2ccccc2)n1`, the INHIBITION was 14.4%.
Take `Cc1ccsc1CNC(=O)Nc1ccn(CCN2CCOCC2)n1`: the INHIBITION was found to be 64%.
Take `CCc1nc(CN(C)C(=O)C2CC(=O)N(c3cccc(O)c3)C2)no1` (stereo not drawn): the INHIBITION is given as 10.3%.
The result for `CC(C)CN(CC(O)c1ccc(F)cc1)C(=O)c1csnn1` (stereo not drawn) reads -3.48%; that for `CN1CCN(C[C@@H]2OC[C@H]3CN(Cc4ccsc4)CC[C@H]32)CC1`, -13.3%.
Consider `CC(C)(O)c1cn(C2CCN(c3ncccc3Cl)CC2)nn1`, for which the INHIBITION amounted to 25.7%.
For `O=c1cccnn1CC1CN(Cc2ccsc2)Cc2nccn2C1` (stereo not drawn), the INHIBITION turned out to be 40.4%.
The value for `c1ccc(CN2CCc3nnc(CN4CCCCC4)n3CC2)nc1` was -2.84%.
Take `O=C(CCc1nc(-c2ccccc2)no1)N[C@H]1COC[C@@H]1N1CCCC1`: the INHIBITION is -12.1%.
The value for `Cc1csc(CN2CC[C@H]3C[C@@H](c4nc(C)no4)O[C@@H]3C2)n1` was -11.6%.
`CC(C)n1nc(CN(C)C)c2c1CN(CC1CC1)CC2`: the INHIBITION was determined as 20.1%.
The result for `CN[C@@H](C)C(=O)N(Cc1cccc(C)c1)Cc1ccccc1OC` reads 34.1%.
The result for `Cn1ncc(C(=O)N2CCN(S(C)(=O)=O)CC2)c1Cl` reads -10.95%.
The result for `c1cnc(N2CCC3(CCN(Cc4ccncc4)CC3)CC2)nc1` reads 21.6%.
As for `CN1CC(C(=O)NCc2cccnc2OCc2ccccc2)CC1=O` (stereo not drawn), the INHIBITION came to 55.1%.
The result for `Cc1nnc(SCCC(=O)N(C)Cc2ccc(F)cc2F)[nH]1` reads 1.96%.
In the case of `O=C(c1cc(Cl)c2c(c1)OCO2)N1CCCC(n2cncn2)C1` (stereo not drawn), the INHIBITION is 29.7%.
The result for `CCn1nc(C)c(CNC(=O)c2cn(CCC3CCCCN3)nn2)c1C` (stereo not drawn) reads -25%; that for `C1CC(CN2C[C@@H]3CC[C@H]2CN(Cc2nnc(C4CC4)o2)C3)C1`, 27.5%.
Turning to `COCC1c2c(cnn2CC2CC2)CCN1Cc1cc(C)on1` (stereo not drawn), the INHIBITION is given as 47.1%.
For the compound `CC(C(=O)NCCCN1CCOCC1)n1cncn1` (stereo not drawn), the INHIBITION is recorded as -22.9%.
For `Cc1ccsc1C(=O)NCc1ccnc(OCC(F)(F)F)c1`, the INHIBITION is listed as 39.5%.
The result for `COc1cccc(Nc2nc(-c3ccncc3)nc3c2CNCC3)c1` reads 51.7%.
The value for `CC(C)N(C)Cc1nnc2n1CCCN(S(=O)(=O)C1CC1)C2` was 36.4%.
The result for `Cc1cc(-c2nn(C)c(Cl)c2CN2CC[C@H](CO)[C@@H](O)C2)no1` reads 36.7%.
For `Cc1cc(NC(=O)NCc2ccc(C)s2)no1`, the INHIBITION is 56.8%.
With `Cc1nnc(SCC(=O)N2C[C@@H]3CC[C@H]2CN(c2ncccn2)C3)[nH]1`, the INHIBITION is given as 19.4%.
For the compound `Fc1cnc(N2CCn3c(CN4CCCC4)nnc3C2)nc1`, the INHIBITION is given as 57.9%.
The value for `NC1CCC(n2cc(C(=O)NC3CCc4ccccc4C3)nn2)CC1` (stereo not drawn) was 25.5%.
Consider `CCCS(=O)(=O)N1CCN(c2ccnc(N3CCCCC3)n2)CC1`, for which the INHIBITION was found to be 59.8%.
Take `Cc1nn(C)c(C)c1-c1ccnc(N(C)Cc2noc(C(C)C)n2)n1`: the INHIBITION worked out at 4.35%.
The value for `CN(C)C(=O)CN1CCCC(CCCc2ccccn2)(C(N)=O)C1` (stereo not drawn) was -50.2%.
The value for `CCCNC(=O)C1CCCN(Cc2ccc(-n3cncn3)c(C)c2)C1` (stereo not drawn) was -14.5%.
The value for `NC(=O)C1CCN(C(=O)NCc2cccnc2OCC(F)(F)F)C1` (stereo not drawn) was 56.4%.
With `Cc1cc(C)n(CC(=O)N2CCCC2c2cc3cccnc3[nH]2)n1` (stereo not drawn), the INHIBITION was 9.05%.
In the case of `CC(C)Oc1ccc(CN2CCC(c3n[nH]c4ncccc34)CC2)cc1`, the INHIBITION came to 70.1%.
For `CN(C)C(=O)N1C[C@H]2CC[C@@H](C1)N(Cc1ccc3nsnc3c1)C2`, the INHIBITION is given as 21.8%.
The result for `CCNC(=O)CCC(=O)N1CCC(Oc2cc(C)ccc2C)CC1` reads 14.9%.
Regarding `CC(O)CN1CCN(Cc2coc(-c3ccccc3Cl)n2)CC1` (stereo not drawn), the INHIBITION was determined as -66.7%.
For the compound `Cc1nc(-c2ccccc2)sc1CNC1CCc2ncnn2C1` (stereo not drawn), the INHIBITION is recorded as 8.64%.
The value for `CCS(=O)(=O)NC[C@]12COC[C@H]1CN(CCc1ccccc1)C2` was -58.7%; that for `Cc1c(NC(C)C(C)C)cccc1C(=O)NCc1nccn1C` (stereo not drawn) was 57.4%.
On to `CCS(=O)(=O)N1CCc2ncnc(C)c2CC1`, for which the INHIBITION was 42.3%.
`COc1ccc(OC2CCN(C(=O)c3ccc(C(C)=O)s3)CC2)cc1`: the INHIBITION was 71.5%.
Consider `CCn1c(C2CCNCC2)nn(CCCc2ccccc2)c1=O`, for which the INHIBITION was determined as 52.1%.
The result for `O=C(CCCNc1ncccn1)N1CCCC(n2ccnc2)C1` (stereo not drawn) reads -17.6%.
